# Hits are enriched below; roughly 9.8% of the tested compounds scored in any of these assays.
# ALDH1A1 inh: ALDH1A1 (human) enzyme inhibition. Purified ALDH1A1, NADH fluorescence, propionaldehyde substrate. P00352. Potency, µM (top dose mostly 75.3 µM), for inactives: at the highest dose activity, negative = inhibition, hits mostly inhibitors. 220,000 compounds, 7.3% hits; active = well fitted inhibition curve with a large enough effect, not every such curve was filed as active; inconclusive = small, poorly fitted or top-dose-only effect, or another doubt; inactive = no such curve, though single readings can be large or run the other way;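 also: potency is read from the fitted curve at half-maximal effect; plate controls were no enzyme wells and a reference inhibitor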
# KDM4E inh: JMJD2E (human) inhibition. B2RXH2. JMJD2E catalytic domain, FDH-coupled NADH fluorescence (FDH is formaldehyde dehydrogenase). Potency, µM (doses to about 57.1 µM), inactives show top-dose activity change, negative = inhibition, usual class: inhibitors. 230,000 compounds, 1.6% hits; active = well fitted inhibition curve with a large enough effect, not every such curve was filed as active; inconclusive = small, poorly fitted or top-dose-only effect, or another doubt; inactive = no such curve, though single readings can be large or run the other way;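 also: potency is read from the fitted curve at half-maximal effect; 0% = wells with enzyme and -100% = buffer wells without enzyme; nearly all actives have a fitted effect of over 50% in size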
# CBFb RUNX1 block: blocks binding between human CBF-beta and RUNX1; Q01196+Q13951; AlphaScreen CBFb-His/RUNX1-biotin binding, biochemical; Potency, µM (highest dose often 59.8 µM), for the others: at the highest dose activity, negative = inhibition, usual class: inhibitors; 230,000 tested, under 10 active; also: % of control where 0% means no effect
# Target sequence (Q01196 whole entry, looked up): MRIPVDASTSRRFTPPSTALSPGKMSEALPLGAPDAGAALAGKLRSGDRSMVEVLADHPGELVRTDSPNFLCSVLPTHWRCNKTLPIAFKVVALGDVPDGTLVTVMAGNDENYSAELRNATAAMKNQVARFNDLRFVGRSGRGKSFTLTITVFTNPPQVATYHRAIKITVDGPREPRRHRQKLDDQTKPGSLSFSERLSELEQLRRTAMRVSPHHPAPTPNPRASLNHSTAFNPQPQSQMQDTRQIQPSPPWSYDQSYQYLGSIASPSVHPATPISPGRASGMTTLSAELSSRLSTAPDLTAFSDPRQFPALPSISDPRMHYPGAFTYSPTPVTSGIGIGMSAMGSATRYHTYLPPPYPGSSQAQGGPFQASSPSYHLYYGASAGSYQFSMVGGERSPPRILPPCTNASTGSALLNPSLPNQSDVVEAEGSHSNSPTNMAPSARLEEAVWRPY
# Target sequence (Q13951 whole entry, looked up): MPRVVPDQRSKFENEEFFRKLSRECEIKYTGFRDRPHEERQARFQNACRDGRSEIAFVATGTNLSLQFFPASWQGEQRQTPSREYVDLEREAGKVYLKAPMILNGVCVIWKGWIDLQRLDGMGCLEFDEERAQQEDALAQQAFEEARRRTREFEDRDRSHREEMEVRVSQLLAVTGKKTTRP
#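 Proteins preincubated together for 20 min at RT before compound addition; 15 min later, nickel and streptavidin beads were added and left 90 min prior to AlphaScreen measurement.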
# HPGD inh: blocks human HPGD enzyme activity; Potency, µM, inactives show at the highest dose activity change, negative = inhibition, most hits filed as inhibitors; 150,000 compounds, 4.3% hits; AID 894; purified HPGD, NADH fluorescence kinetic, PGE2 substrate; P15428; active = well fitted inhibition curve with a large enough effect, not every such curve was filed as active; inconclusive = small, poorly fitted or top-dose-only effect, or another doubt; inactive = no such curve, though single readings can be large or run the other way; also: potency is read from the fitted curve at half-maximal effect; % is scaled to controls: 0 for no effect and ±100 for the full control effect
#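 20 nM HPGD preincubated 15 min at room temperature with compound in 50 mM Tris-HCl pH 8, 0.01% Tween 20. Started with 1 mM NAD+ and 30 uM prostaglandin E2; NADH fluorescence (360/450 nm) read 5 times over 30-s intervals, last minus first.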
# HTT cytoprotect: Huntington cell model cytoprotection by ATP luminescence; PC12 HTT-Q103 induced, cytoprotection, ATP luminescence, 40 h; Potency, µM (top dose mostly 56.4 µM), inactives show cytoprotection (ATP increase), most hits filed as activators; 230,000 compounds, 0.14% hits; also: potency is read from the fitted curve at half-maximal effect; % of control where 0% means no effect; nearly all actives have a fitted effect of over 45% in size
#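 Compounds were screened for protection of PC12 cells against cell death after tebufenozide induction (100 nM final) of mutant Huntingtin exon 1 (Q103) fused to GFP.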
# HTT aggregate: inhibitors of mutant huntingtin aggregate formation in PC12 cells | PC12 HttQ103-GFP aggregates, Acumen cytometry, 40 h | Potency, µM (series often up to 46.1 µM), inactives show top-dose activity change, negative = inhibition, most hits filed as inhibitors | 220,000 compounds, 1.1% hits | AID 1688; also: potency is read from the fitted curve at half-maximal effect; % is scaled to controls: 0 for no effect and ±100 for the full control effect; nearly all actives have a fitted effect of over 60% in size
#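 Compounds (qHTS titration) were added to PC12 cells expressing an ecdysone-driven HTT exon 1 Q103–GFP fusion after induction with 100 nM tebufenozide. Aggregate formation was measured as GFP objects in cell lysates.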
# * = called active by the depositor; ? = inconclusive; nt = no result shown; ! = not active in a repeat; [ ] = dose if it differs, or a comment. Unless noted, calls follow the shape of the dose curve; as a rule, active = well fitted curve in the direction sought with a large enough effect; inconclusive = small, poorly fitted or top-dose-only effect, or another doubt; inactive = no such curve, though single readings can be large; an effect the other way counts as inactive or inconclusive.
SMILES,ALDH1A1 inh,KDM4E inh,CBFb RUNX1 block,HPGD inh,HTT cytoprotect,HTT aggregate
CCC(C)Oc1cccc(OCCCCN2C(=O)NC(C)(C)C2=O)c1 (stereo not drawn),-12%,-4%,14%,-8%,1%[10 µM],-8%
O=C(NC1CCCC1)C(c1ccncc1)N(C(=O)c1csnn1)C1CCCC1 (stereo not drawn),13µM*,-3%,-2%,nt,3%[10 µM],-13%[9.22 µM]
O=C(CSc1nnc(-c2ccccn2)n1Cc1ccccc1)N1CCCC1,-11%,-9%,3%,28µM*,20%[10 µM],-23%
COc1ccc(NC(=O)n2nc(OC(=O)c3cccs3)cc2N)cc1,?,8%,0%,nt,-6%[10 µM],-9%[9.22 µM]
O=C(/C=C/c1cccc(Br)c1)NCC1CCCCC1,11µM*,-5%,3%,-22%,-5%[10 µM],2%
CCOc1ccc(/C(C)=N/NC(=O)Cn2nc([N+](=O)[O-])cc2C)cc1,nt,-19%,-7%,nt,-1%[10 µM],-16%[9.22 µM]
COCCOC(=O)C1=C(C)NC(=O)NC1c1ccc(-c2cc(Cl)ccc2Cl)o1 (stereo not drawn),3.2µM*,?,3%,nt,-10%[10 µM],-1%[9.22 µM]
CSc1ccccc1C(=O)Nc1nccs1,?,-4%,1%,16µM*,16%,23%[9.22 µM]
Cc1noc(NS(=O)(=O)c2ccc(NC(=O)CCn3c(=O)oc4ccccc43)cc2)c1C,4µM*,1%,12%,-19%,-11%,3%
CCOC(=O)c1sc(NC(=O)c2ccc(C)o2)nc1C,-11%,-10%,-4%,20µM*,-107%,-12%
CC1(CCc2ccccc2)NC(=S)N(c2ccccc2)N1 (stereo not drawn),14%,-3%,-6%,40µM*,nt,6%
O=S(=O)(Nc1ccc(S(=O)(=O)Nc2ccccc2)cc1)c1ccccc1,?,2%,-2%,-4%,-16%,10%
CCN(C(=S)Nc1cccnc1)c1ccccc1,6%,?,6%,nt,-34%,1%
CCc1cccc(CC)c1NC(=S)NCCc1c(C)[nH]c2ccccc12,-8%,-10%,?,-4%,nt,?
O=C1c2ccccc2C(=O)N1CCCCN(C(=O)c1cc([N+](=O)[O-])ccc1Cl)c1ccc(Cl)cc1,5µM*,7%,-25%,-15%,6%[10 µM],2%
CCOC(=O)CNC(=O)CN1CCCN(S(=O)(=O)c2ccc(Br)s2)CC1,?,-1%,1%,-7%,-14%,-2%
CO[C@H]1C[C@@H]2CC[C@@H](C)[C@@](O)(O2)C(=O)C(=O)N2CCCC[C@H]2C(=O)O[C@H]([C@H](C)C[C@@H]2CC[C@@H](OCCO)[C@H](OC)C2)CC(=O)[C@H](C)/C=C(\C)[C@@H](O)[C@@H](OC)C(=O)[C@H](C)C[C@H](C)/C=C/C=C/C=C/1C,nt,nt,nt,nt,-43%,0%
COn1c(C)c(C(C)=O)c2c3no[n+]([O-])c3ccc21,7%,3%,6%,-10%,-12%,-25%
Cn1c(=O)c(N)c2c3c(c(Br)ccc31)C(=O)c1ccccc1-2,?,25µM*,?,nt,-6%[10 µM],-13%[9.22 µM]
C/C(CCC12CC3CC(CC(C3)C1)C2)=N\NC(N)=S,?,9%,-5%,-13%,2.8µM*,-15%[9.22 µM]
CC1CCC(C(C)C)[C@H](O)C1 (stereo partly drawn),-2%,5%,22%,-11%,-28%,nt
COc1ccc(N(CC(=O)N2CCCCC2)S(=O)(=O)c2ccccc2)c(OC)c1,?,3%,-12%,-7%,-12%[10 µM],4%
COc1cc(/C=C/C(=O)/C=C(O)/C=C/c2ccc(O)c(OC)c2)ccc1O,-4%,20µM*,-10%,22µM*!,?,5%
CCOc1cc(/C=C(\C#N)c2[nH]nc(N)c2C#N)ccc1O,?,?,-1%,25µM*,-112%,-32%
CC(=O)OCCSc1c(-c2ccccc2)c2cc(Cl)ccc2[nH]c1=O,14µM*,0%,-5%,nt,14%[10 µM],9%
SMILES,ALDH1A1 inh,KDM4E inh,CBFb RUNX1 block,HPGD inh,HTT cytoprotect,HTT aggregate
Cc1ccc(S(=O)(=O)n2nc(OC(=O)c3cccs3)cc2N)cc1,2µM*,5%,-2%,-12%,-17%,4%
CCN(CC)S(=O)(=O)c1ccc(N2CCOCC2)c(NC(=O)c2cc(=O)[nH]c3ccccc23)c1,14µM*,4%,-2%,nt,-41%,21%
COc1ccccc1NS(=O)(=O)c1ccc(O)c(C(=O)OCC(=O)N2c3ccccc3CC2C)c1 (stereo not drawn),7.9µM*,?,-4%,nt,-24%,2%
O=C(O)Cn1cc(C(=S)N2CCOCC2)c2ccccc21,19µM*,0%,4%,18µM*,-11%,11%
O=C(NCCCn1ccnc1)/C(=C/c1ccco1)NC(=O)c1cccs1,2%,1%,-30%,nt,-32%,8%
Brc1ccc(CSc2nnc(-c3ccccn3)n2Cc2ccco2)cc1,6%,-2%,-7%,-13%,11%[0.074 µM],-13%
COc1ccc(CN2CCC(N(CCc3ccccc3)Cc3ccccc3)CC2)c(OC)c1,?,28µM*,-15%,nt,-31%,-10%
CCCCNC(=O)NS(=O)(=O)c1ccc(C(=O)OC)o1,11%,-2%,6%,-4%,-19%,?
N#Cc1nc(-c2ccco2)oc1NCCCN1CCOCC1,?,?,-2%,?,-22%,-1%
Cc1ccc(S(=O)(=O)NN2C(=O)/C(=C/c3cccn3C)SC2=S)cc1,-4%,8%,-22%,-26%,8%[10 µM],18%
